# Measured values as given in PubChem BioAssay (Tox21).
# Results filed as inconclusive are left out. Values without a mark were called inactive. Calls of active or inactive are those of the source. Calls come from the whole dose curve; as a rule, active = well fitted cell-killing curve with a large enough effect in the repeat runs; inconclusive = weak or mixed curves, or effect the other way; inactive = flat fitted curve, though single readings scatter.
# Assay: Nuclear factor erythroid 2-related factor 2/antioxidant responsive element (Nrf2/ARE) small molecule agonists: qHTS cell viability counter screen in human keratinocytes (AID 1919968); note: nearly all actives have a fitted effect of over 55% in size
# Conditions: KeratinoSens HaCaT ARE cells viability, CellTiter-Fluor, 24 h; series mostly up to 92.4 µM; activity change, negative = cytotoxicity: at the top concentration
# From the text: U.S. Tox21 Program National Center for Advancing Translational Sciences [NCATS] Division of Preclinical Innovation [DPI] U.S. Environmental Protection Agency [EPA] National Institutes of Environmental Health Sciences [NIEHS] National Toxicology Program [NTP] U.S. Food and Drug Administration [FDA] Tox21 Assay Overview: Oxidative stress has been implicated in the pathogenesis of a variety of diseases ranging from cancer to neurodegeneration. The antioxidant response element (ARE) signaling pathway plays an important role in the amelioration of oxidative stress. The KeratinoSens (Givaudan, Switzerland) is an in vitro test method which quantifies luciferase induction as a measure of activation of Keap1-Nrf2-antioxidationt/electrophile response element (ARE) dependant pathway in HaCaT human keratinocytes stably transfected with a selectable plasmid. The KeratinoSens assay is a cell-based assay with a reporter cell line to detect potential skin sensitizers by their ability to induce the Nrf2/ARE-response. The activation of the report gene under culture conditions can be detected by ONE-Glo Luciferase Assay System (Promega, Madison, WI). This cell line has been used to screen the Tox21 10K compound library to identify agonists that induce oxidative stress. The cytotoxicity of the Tox21 compound library against the KS-ARE cell line was tested in parallel by measuring the cell viability using CellTiter- Fluor assay system (Promega, Madison, WI) in the same wells.
# Tox21 Assay Protocol Summary: HaCaT derived cell line KeratinoSens were dispensed at 1,500 cells/5uL/well in 1536-well white wall/solid bottom plates using a Multidrop Combi (ThermoFisher Scientific, Waltham, MA) dispenser. After the assay plates were incubated at 37 C/5% CO2 for 5 h, 23 nL of compounds dissolved in DMSO, positive controls or DMSO only was transferred to the assay plate by a pintool workstation (Kalypsys, San Diego, CA). The plates were incubated at 37 C/5% CO2 for 23 h, followed by addition of 1uL/well of CellTiter-Fluor reagent into the assay plates using a Flying Reagent Dispenser (Aurora Discovery, San Diego, CA) for cell viability readout that measures cytotoxicity. After 1 h incubation at 37 C/5% CO2 the fluorescence intensity was measured using a ViewLux (PerkinElmer, Shelton, CT) plate reader.
# % is set by controls: 0 for no effect and ±100 for the full control effect; potency is the fitted concentration of half-maximal effect.
SMILES,"activity change, negative = cytotoxicity",Potency
CN(C)CCCCl,-1.24%,
CN1CCN(C2Cc3ccccc3Sc3ccc(Cl)cc32)CC1 (stereo not given),,29.8 µM (active)
c1ccc(CNCCNCc2ccccc2)cc1,0.271% [at 42.5 µM],
CCN(Cc1c(F)cccc1Cl)c1c([N+](=O)[O-])cc(C(F)(F)F)cc1[N+](=O)[O-],25.7%,
O=C1c2ccccc2C(=O)C1(O)O,-1.58%,
C/C(=C(\CCOP(=O)(O)O)SC(=O)c1ccccc1)N(C=O)Cc1cnc(C)nc1N,-6.37% [at 8.39 µM],
CCOC(=O)[C@H](CCc1ccccc1)N[C@@H](C)C(=O)N1CCC[C@H]1C(=O)O,-14.4% [at 42.5 µM],
Nc1nc2c(ncn2COCCO)c(=O)[nH]1,1.58% [at 42.5 µM],
CN(C)c1ccc(CCO)cc1,5.13%,
Nc1ccc(Oc2cccc(Oc3ccc(N)cc3)c2)cc1,-1.87%,
COc1cc2c(cc1OC)C(=O)CC2,-3.5% [at 42.5 µM],
CCn1nc(Cc2ccccc2)cc1C1CCN(C[C@H]2C[C@H](N(C)[C@@H](C(=O)O)C(C)C)C[C@@H]2c2cccc(F)c2)CC1,-1.45%,
ONc1ccccc1,2.8%,
CCCCCCCCCCCC(=O)NCCCN(C)C,,27.3 µM (active)
N=C1N=C(N)c2ccccc21,,61.1 µM (active)
NC1CCN(c2nc3c(cc2F)c(=O)c(C(=O)O)cn3-c2ccc(F)cc2F)C1 (stereo not given),4.42% [at 42.5 µM],
O=C(OCCCCCCOC(=O)c1ccccc1)c1ccccc1,7.07%,
CC1(C)C(=O)N(CO)C(=O)N1CO,-3.13%,
Oc1ccccc1C=NCc1ccccc1,-0.204% [at 42.5 µM],
CC(C)(C)N,8.03%,

SMILES,"activity change, negative = cytotoxicity",Potency
CCN(CC)CCOc1ccccc1C(=O)CCc1ccccc1,-1.17% [at 42.5 µM],
O=C(O)Cc1ccccc1Oc1ccc(Cl)cc1Cl,0.278% [at 42.5 µM],
CCOC(=O)c1c(N)sc2c1CCN(Cc1ccccc1)C2,2.96% [at 42.5 µM],
CC12CCC(CC1=O)C2(C)C (stereo not given),0.285%,
COc1ccc(C)cc1[N+](=O)[O-],1.19%,
C[C@@H](CN1CC(=O)NC(=O)C1)N1CC(=O)NC(=O)C1,-1.37% [at 42.5 µM],
S=C1NC=NC2N=CNC12 (stereo not given),-0.995%,
Brc1c2ccccc2cc2ccccc12,-16.3%,
CCc1cc(Cc2cc(CC)cc(C(C)(C)C)c2O)c(O)c(C(C)(C)C)c1,,13.7 µM (active)
CN(C)CCN(C)CCN(C)C,2.18%,
CC(=O)Nc1ccc(C)c(Cl)c1,5.81%,
C=C(C)C1CCC(C)CC1O (stereo not given),-2.6%,
O=C1C=CCCC1,-0.817%,
C[n+]1cc2c3c(ccc2c2ccc4cc5c(cc4c21)OCO5)OCO3,,1.64 µM (active)
CC(C)(O)c1ccc(CNC(=O)c2cccnc2Oc2ccc3nonc3c2)cc1,-6.3%,
C=CCOc1nc(OCC=C)nc(OCC=C)n1,0.108%,
O=Cc1c(Cl)cccc1Cl,0.139%,
CCCCCCCCCCCCCCCC/C=C/C1CC(=O)OC1=O (stereo not given),-1.8% [at 42.5 µM],
CO[C@@H]1[C@H](OC(=O)/C=C/C=C/C=C/C=C/C(=O)O)CC[C@]2(CO2)[C@H]1[C@@]1(C)O[C@@H]1CC=C(C)C,1.71%,
CN(C)CCCN1c2ccccc2Sc2ccccc21,-19.3% [at 42.5 µM],
